In PubChem BioAssay AID1851 (National Center for Advancing Translational Sciences (NCATS), 2009):
Out of some 16,000 compounds screened, about 5,700 (36%) were called active. Another 24% or so got no clear call; they are omitted. Some of the results follow. A number with no mark means an inactive call. Calls follow the shape of the dose curve; as a rule, active = well fitted curve in the direction sought with a large enough effect; inconclusive = small, poorly fitted or top-dose-only effect, or effect the other way; inactive = no such curve, though single readings can be large or run the other way.

molecular target: Cytochrome P450 1A2 (Homo sapiens) (UniProt P05177); assay: Cytochrome panel assay with activity outcomes; conditions: recombinant CYP, pro-luciferin dealkylation, luminescence, p450-cyp1a2; series mostly up to 57.1 µM; activity, negative = inhibition: at the top concentration
% is scaled to controls: 0 for no effect and ±100 for the full control effect.

Sequence of Cytochrome P450 1A2 (Homo sapiens) (P05177 whole entry, looked up): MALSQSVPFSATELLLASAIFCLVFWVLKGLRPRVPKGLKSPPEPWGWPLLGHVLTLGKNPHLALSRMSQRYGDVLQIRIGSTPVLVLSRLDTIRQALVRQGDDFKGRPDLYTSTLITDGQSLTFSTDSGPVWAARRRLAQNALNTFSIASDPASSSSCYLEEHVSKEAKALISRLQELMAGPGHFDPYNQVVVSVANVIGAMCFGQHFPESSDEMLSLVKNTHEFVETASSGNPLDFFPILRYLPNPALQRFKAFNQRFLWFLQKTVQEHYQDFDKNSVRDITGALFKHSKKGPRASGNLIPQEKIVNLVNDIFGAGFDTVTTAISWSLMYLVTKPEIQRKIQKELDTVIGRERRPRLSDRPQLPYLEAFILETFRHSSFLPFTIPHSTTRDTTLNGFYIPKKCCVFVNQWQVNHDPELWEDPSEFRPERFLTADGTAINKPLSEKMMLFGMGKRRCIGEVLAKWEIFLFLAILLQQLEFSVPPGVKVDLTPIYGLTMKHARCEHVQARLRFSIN

SMILES | activity, negative = inhibition | AC50
Cc1ccc(C(C(=O)NCc2ccco2)N(C(=O)CNC(=O)c2cccs2)c2ccc(C)cc2)cc1 (stereo unspecified) | -2.44% | –
[Li+] | -2.16% | –
Cc1ccc(C)c(Nc2nc3nonc3nc2N2CCOCC2)c1 | – | 5.01 µM (active)
O=c1[nH][nH]cc1C=Nc1ccccc1O | – | 10 µM (active)
CCC(C)(C)c1ccc(Oc2cccc(C(=O)O)c2)cc1 | -13.7% [at 11.4 µM] | –
O=c1c(-c2ccccc2)nc2cnc(N3CCOCC3)nc2n1C[C@H]1CCCO1 | – | 3.16 µM (active)
CC1=C(C(=O)Nc2ccccc2)C(c2ccco2)NC(=S)N1 (stereo unspecified) | -11.4% | –
O=C(CSc1nc2ccccc2s1)c1sc2sc3ccccc3[n+]2c1O | – | 5.01 µM (active)
CN1CCCC2(CCN(C(=O)c3cc(C(F)(F)F)cc(C(F)(F)F)c3)CC2)C1 | -18% | –
CC(C)C(=O)Nc1ccc(C(=O)NNC(=O)CCCOc2ccc(Cl)cc2Cl)cc1 | -24% | –
Cc1ccc(C(=O)N/N=C\c2cccn2C)cn1 | – | 12.6 µM (active)
CCc1c(C)c2c(C)[nH]nc2oc1=O | – | 5.01 µM (active)
Cc1cc(/C=N/n2cnnc2)c(C)n1-c1ccc(OCc2ccccc2F)cc1 | – | 12.6 µM (active)
CCOC(=O)C1=C(N)n2c(s/c(=C\c3ccco3)c2=O)=C(C(=O)OCC)C1c1ccco1 (stereo unspecified) | -56% | –
N#CCCn1c(=O)c(-c2cccs2)nc2cnc(Oc3cccc(Cl)c3)nc21 | – | 3.16 µM (active)
COCCn1c(=O)c(-c2cccc(C#N)c2)nc2cnc(N3CCNCC3)nc21 | – | 10 µM (active)
COc1ccc(-c2coc3cc(OC)cc(O)c3c2=O)cc1 | – | 3.16 µM (active)
CNc1cc(-c2ccccc2C)ncn1 | – | 10 µM (active)
CCCCn1cnc2c(cnn2-c2ccc(F)cc2)c1=O | – | 3.16 µM (active)
NCCS | -3.38% | –
CCC(=O)Nc1ccc2c(c1)C(=O)c1ccccc1C2=O | – | 0.316 µM (active)
CN(C)S(=O)(=O)Oc1ccc(Cl)cc1C(=O)Nc1cccc(C(F)(F)F)c1 | – | 7.08 µM (active)
CCOC(=O)c1sc(NS(=O)(=O)c2ccccc2)nc1C | -4.5% | –
O=C1Oc2ccccc2C2(O)C3CCCCCC3C12 (stereo unspecified) | -3.13% | –
CC1(C)O[C@H]2[C@@H](O1)[C@@H](On1nnc3ccc(Cl)cc31)O[C@@H]2[C@@H]1COC(C)(C)O1 | -10.9% [at 2.29 µM] | –
C=CCNc1sc(C(=O)c2ccccc2)c(N)c1C#N | – | 3.16 µM (active)
